# Source: PubChem BioAssay (EPA / NIEHS)
# Values joined by “and” are separate entries in the source; they are usually repeats but may differ in a detail not shown here. Equal values may be shown once. Inconclusive results are not listed. More than one record can exist for a structure, and the calls need not agree. Active and inactive are the calls of the source. Rule for the calls: active = hit-call score of the fitted dose curve at least 0.9, where 1 is the maximum; inconclusive = response in the unintended direction; inactive = score below 0.9.
# Test: CCTE_Shafer_MEA_dev_AB: CCTE's Alamar Blue Assay for Cytotoxicity in the Neural Network Formation Assay, Shafer Lab (AID 2284083);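 note: twelve days of exposure from plating with re-dosing on DIV 5 and 9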
# Experimental: CCTE_Shafer_MEA_dev assay is conducted using Axion Biosystems 48 well microelectrode array (MEA) plates and Maestro recording system. Each well of the MEA plate contains a grid of 16 microelectrodes embedded in the culture surface. Electrically active cells, such as neurons, can be cultured over the electrodes, and electrical activity in these cells can be recorded extracellularly. The spontaneous firing of neurons is captured from each electrode on a microsecond timescale providing both temporally and spatially precise data. […] The CCTE_Shafer_MEA_dev assay uses primary cultures of rat cortical neurons. Recordings are made on days post-plating 5, 7, 9 and 12. As these cultures mature over time, neural networks develop functional activity and form cohesive networks in which electrical activity can be highly coordinated. CCTE_Shafer_MEA_dev_AB is 1 of 19 assay components of the CCTE_Shafer_MEA_dev assay. It measures the resazurin reduction using fluorescence.Data from the assay component CCTE_Shafer_MEA_dev_AB was analyzed into 1 assay endpoint. This assay endpoint, CCTE_Shafer_MEA_dev_AB, was analyzed in the positive analysis fitting direction relative to DMSO as the negative control and baseline of activity. Using a type of viability reporter, loss-of-signal activity can be used to understand cell viability.
# On the day prior to culture, each well was coated thoroughly with 150 uL of 0.05% polyethyleneimine (PEI, Sigma Cat P3143) in 50 mM HEPES (Sigma Cat H7523) at a pH of 8. The plate was incubated at 37C for one hour. PEI was rinsed out with 500 uL of sterile water three times. Plates were stored at 4C until the day of culture. This culture was plated at a seeding density of 1.5 x 10^5 cells/well on a 48-well MEA plate, prepared as described above. Cells were administered via a 25 uL media/laminin ([…]; Sigma Cat L2020-1MG) drop directly onto the microelectrode array, as adding the cells with the laminin results in better attachment than pre-coating with laminin. After 2 hours, an additional 475 uL of cortical media was added and the cells returned to the incubator. Exposure starts at day 0 of plating and is continued over twelve days of network development until the experiment is terminated. Cells are fed with fresh medium on DIV 5 and 9, following the recordings on those days. The entire volume of media in the well is exchanged and any vehicle or compound treatment is renewed. Complete details are found in OP-NHEERL/ISTD/SBB/TJS/2015-03-r0 (available on request, email shafer.tim@epa.gov). Measurement of the electrical activity is non-invasive, and recordings can be made from the same plate over multiple different days of the culture. In cortical neurons, this allows for the measurement of extracellular action potentials over the period during which networks form in the MEA plate.
Structure (SMILES),AC50,outcome
C=C(C)CN(CC)c1c([N+](=O)[O-])cc(C(F)(F)F)cc1[N+](=O)[O-],15.6 µM (active),
COP(=S)(OC)SCn1nnc2ccccc2c1=O,26.2 µM (active),
CCOP(=O)(OCC)Oc1nc(Cl)c(Cl)cc1Cl,9.43 µM (active) and 334 nM (active),inactive
CS(=O)(=O)c1ccc(C(=O)C2C(=O)CCCC2=O)c([N+](=O)[O-])c1,,inactive
CC(C)(C)C(=O)C(Oc1ccc(Cl)cc1)n1cncn1 (centres undefined),38.6 µM (active),
CNC(=O)Oc1cccc2ccccc12,15 µM (active),inactive
CC1(C)C(C=C(Cl)Cl)C1C(=O)OC(C#N)c1cccc(Oc2ccccc2)c1 (centres undefined),,inactive
CC1(C)C(C(=O)OC(C#N)c2cccc(Oc3ccccc3)c2)C1(C)C (centres undefined),1.98 µM (active),
O=C1C2CC=CCC2C(=O)N1SC(Cl)(Cl)Cl (centres undefined),16.1 µM (active) and 14.7 µM (active),
CC(C)=CC1C(C(=O)OCc2coc(Cc3ccccc3)c2)C1(C)C (centres undefined),,inactive
CCNC(=O)NC(=O)C(C#N)=NOC,,inactive
O=C(Nc1ccccc1-c1ccc(Cl)cc1)c1cccnc1Cl,77.7 µM (active),inactive
CCN(CC)c1nc(C)cc(OP(=S)(OC)OC)n1,50 µM (active),
COP(=S)(OC)Oc1ccc([N+](=O)[O-])c(C)c1,,inactive
CCCN(CC)CC1COC2(CCC(C(C)(C)C)CC2)O1 (centres undefined),0.246 µM (active),
COP(=O)(OC)O/C(C)=C/C(=O)N(C)C,,inactive
COC(=O)N(C(=O)N1CO[C@@]2(C(=O)OC)Cc3cc(Cl)ccc3C2=N1)c1ccc(OC(F)(F)F)cc1,2.98 µM (active),
CO/N=C(/C1=NOCCO1)c1ccccc1Oc1ncnc(Oc2ccccc2Cl)c1F,1.47 µM (active) and 2.27 µM (active),
CCSC(=O)N1CCCCCC1,,inactive
CCOC(=O)C(C)OC(=O)c1cc(Oc2ccc(C(F)(F)F)cc2Cl)ccc1[N+](=O)[O-] (centres undefined),,inactive
Cc1c(COC(=O)[C@@H]2[C@H](/C=C(\Cl)C(F)(F)F)C2(C)C)cccc1-c1ccccc1,14.6 µM (active) and 14.9 µM (active),
